Measurements: PubChem BioAssay
Activity calls are given as the source filed them.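 Rule for the calls, unless noted: active = normalized viability below 100% at a tested concentration; inactive = the rest.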

Columns and labels:
[1] = drug combination growth inhibition, ovarian cancer – cell-based, oncology-focused library, rucaparib conditional, profiling panel (AID 1508598); conditions: patient-derived ovarian cancer cells, CellTiter-Glo viability, 144 h, active compounds read low
[2] = molecular target: NAD(+) hydrolase SARM1 (Homo sapiens) (UniProt Q6SZW1); assay: blocking NAD cleavage by SARM1 SAM-TIR – cell lysate, NAD-Glo luminescence (AID 1508614;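 active = compound whose remaining NAD level is above about 45 nM, limit read from the data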;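 note: higher remaining NAD means stronger inhibition of SARM1 NADase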); conditions: SAM-TIR HEK293T lysate NADase, at 1 µM, active compounds read high
[3] = at 0.000305 µM, OCI-C5x cells, with rucaparib 10 µM, 100% = cells with rucaparib alone
[4] = at 0.000305 µM, OCI-C5x cells, without rucaparib
[5] = at 0.000305 µM, OCI-P5x cells, with rucaparib 20 µM, 100% = cells with rucaparib alone
[6] = at 0.000305 µM, OCI-P5x cells, without rucaparib
[7] = at 0.00122 µM, OCI-C5x cells, with rucaparib 10 µM, 100% = cells with rucaparib alone
[8] = at 0.00122 µM, OCI-C5x cells, without rucaparib
[9] = at 0.00122 µM, OCI-P5x cells, with rucaparib 20 µM, 100% = cells with rucaparib alone
[10] = at 0.00122 µM, OCI-P5x cells, without rucaparib
[11] = at 0.00488 µM, OCI-C5x cells, with rucaparib 10 µM, 100% = cells with rucaparib alone
[12] = at 0.00488 µM, OCI-C5x cells, without rucaparib
[13] = at 0.00488 µM, OCI-P5x cells, with rucaparib 20 µM, 100% = cells with rucaparib alone
[14] = at 0.00488 µM, OCI-P5x cells, without rucaparib
[15] = at 0.0195 µM, OCI-C5x cells, with rucaparib 10 µM, 100% = cells with rucaparib alone
[16] = at 0.0195 µM, OCI-C5x cells, without rucaparib
[17] = at 0.0195 µM, OCI-P5x cells, with rucaparib 20 µM, 100% = cells with rucaparib alone
[18] = at 0.0195 µM, OCI-P5x cells, without rucaparib
[19] = at 0.0781 µM, OCI-C5x cells, with rucaparib 10 µM, 100% = cells with rucaparib alone
[20] = at 0.0781 µM, OCI-C5x cells, without rucaparib
[21] = at 0.0781 µM, OCI-P5x cells, with rucaparib 20 µM, 100% = cells with rucaparib alone
[22] = at 0.0781 µM, OCI-P5x cells, without rucaparib
[23] = at 0.313 µM, OCI-C5x cells, with rucaparib 10 µM, 100% = cells with rucaparib alone
[24] = at 0.313 µM, OCI-C5x cells, without rucaparib
[25] = at 0.313 µM, OCI-P5x cells, with rucaparib 20 µM, 100% = cells with rucaparib alone
[26] = at 0.313 µM, OCI-P5x cells, without rucaparib
[27] = at 1.25 µM, OCI-C5x cells, with rucaparib 10 µM, 100% = cells with rucaparib alone
[28] = at 1.25 µM, OCI-C5x cells, without rucaparib
[29] = at 1.25 µM, OCI-P5x cells, with rucaparib 20 µM, 100% = cells with rucaparib alone
[30] = at 1.25 µM, OCI-P5x cells, without rucaparib
[31] = at 5 µM, OCI-C5x cells, with rucaparib 10 µM, 100% = cells with rucaparib alone
[32] = at 5 µM, OCI-C5x cells, without rucaparib
[33] = at 5 µM, OCI-P5x cells, with rucaparib 20 µM, 100% = cells with rucaparib alone
[34] = at 5 µM, OCI-P5x cells, without rucaparib

NAD(+) hydrolase SARM1 (Homo sapiens), sequence (Q6SZW1 whole entry, looked up): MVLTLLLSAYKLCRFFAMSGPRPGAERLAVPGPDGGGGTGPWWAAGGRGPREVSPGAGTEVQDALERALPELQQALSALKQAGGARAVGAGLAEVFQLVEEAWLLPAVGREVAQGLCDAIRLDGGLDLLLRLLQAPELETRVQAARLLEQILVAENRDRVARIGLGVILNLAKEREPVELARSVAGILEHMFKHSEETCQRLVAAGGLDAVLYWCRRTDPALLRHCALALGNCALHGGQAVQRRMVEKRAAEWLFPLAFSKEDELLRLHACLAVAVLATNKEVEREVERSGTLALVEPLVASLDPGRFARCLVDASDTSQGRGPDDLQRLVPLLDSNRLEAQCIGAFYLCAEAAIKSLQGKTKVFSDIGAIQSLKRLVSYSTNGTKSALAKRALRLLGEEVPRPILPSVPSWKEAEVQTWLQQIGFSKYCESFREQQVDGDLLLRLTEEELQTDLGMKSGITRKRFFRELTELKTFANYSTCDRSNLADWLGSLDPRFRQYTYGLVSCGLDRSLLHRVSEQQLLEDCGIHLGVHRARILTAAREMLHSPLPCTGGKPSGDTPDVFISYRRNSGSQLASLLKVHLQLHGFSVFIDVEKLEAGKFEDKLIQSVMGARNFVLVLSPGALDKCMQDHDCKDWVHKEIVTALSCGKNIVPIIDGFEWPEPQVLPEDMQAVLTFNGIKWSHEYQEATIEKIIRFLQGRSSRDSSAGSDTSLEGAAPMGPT

Cc1[nH]c(C=C2C(=O)Nc3ccc(S(=O)(=O)Cc4c(Cl)cccc4Cl)cc32)c(C)c1C(=O)N1CCC[C@@H]1CN1CCCC1
active: viability [1, 5] 74% | viability [1, 6] 47.4% | viability [1, 9] 87.5% | viability [1, 10] 57.1% | viability [1, 17] 93.6% | viability [1, 18] 91.6% | viability [1, 21] 96% | viability [1, 22] 89.5% | viability [1, 25] 93% | viability [1, 26] 94.4% | viability [1, 29] 90.6% | viability [1, 30] 87% | viability [1, 33] 1.25% | viability [1, 34] 52.5%
inactive: viability [1, 3] 124% | viability [1, 4] 124% | viability [1, 7] 122% | viability [1, 8] 115% | viability [1, 11] 116% | viability [1, 12] 121% | viability [1, 13] 105% | viability [1, 14] 101% | viability [1, 15] 107% | viability [1, 16] 111% | viability [1, 19] 106% | viability [1, 20] 113% | viability [1, 23] 123% | viability [1, 24] 110% | viability [1, 27] 122% | viability [1, 28] 136% | viability [1, 31] 109% | viability [1, 32] 116%

CCC(C)(C)C(=O)O[C@@H]1C[C@@H](C)C=C2C=C[C@H](C)[C@@H](CC[C@@H]3C[C@@H](O)CC(=O)O3)[C@H]21
active: viability [1, 13] 96.9% | viability [1, 15] 95.4% | viability [1, 17] 94.2% | viability [1, 19] 76.6% | viability [1, 20] 70.9% | viability [1, 21] 72.4% | viability [1, 22] 66.6% | viability [1, 23] 36% | viability [1, 24] 32% | viability [1, 25] 13.1% | viability [1, 26] 14.5% | viability [1, 27] 24.2% | viability [1, 28] 27.2% | viability [1, 29] 7.81% | viability [1, 30] 7.43% | viability [1, 31] 8.07% | viability [1, 32] 7.81% | viability [1, 33] 5.14% | viability [1, 34] 3.59%
inactive: viability [1, 3] 109% | viability [1, 4] 119% | viability [1, 5] 102% | viability [1, 6] 113% | viability [1, 7] 108% | viability [1, 8] 113% | viability [1, 9] 110% | viability [1, 10] 115% | viability [1, 11] 112% | viability [1, 12] 110% | viability [1, 14] 110% | viability [1, 16] 112% | viability [1, 18] 101%

O=c1[nH]c(=O)n([C@@H]2C[C@H](O)[C@@H](CO)O2)cc1F
active: viability [1, 5] 67.7% | viability [1, 6] 24.9% | viability [1, 9] 65.1% | viability [1, 10] 15.4% | viability [1, 14] 98.1% | viability [1, 15] 98.9% | viability [1, 18] 100% | viability [1, 26] 98.4% | viability [1, 29] 89.4% | viability [1, 30] 85.9% | viability [1, 33] 72.1% | viability [1, 34] 49.4%
inactive: viability [1, 3] 115% | viability [1, 4] 119% | viability [1, 7] 111% | viability [1, 8] 117% | viability [1, 11] 106% | viability [1, 12] 121% | viability [1, 13] 105% | viability [1, 16] 111% | viability [1, 17] 104% | viability [1, 19] 109% | viability [1, 20] 120% | viability [1, 21] 104% | viability [1, 22] 109% | viability [1, 23] 109% | viability [1, 24] 114% | viability [1, 25] 104% | viability [1, 27] 117% | viability [1, 28] 128% | viability [1, 31] 185% | viability [1, 32] 183%

CCOc1ccc(Cc2cc([C@@H]3O[C@H](CO)[C@@H](O)[C@H](O)[C@@H]3O)ccc2Cl)cc1
active: viability [1, 5] 94.3% | viability [1, 6] 91.9% | viability [1, 9] 96.6% | viability [1, 10] 98.1% | viability [1, 14] 98.8% | viability [1, 29] 99.3%
inactive: viability [1, 3] 111% | viability [1, 4] 102% | viability [1, 7] 126% | viability [1, 8] 108% | viability [1, 11] 108% | viability [1, 12] 106% | viability [1, 13] 105% | viability [1, 15] 117% | viability [1, 16] 116% | viability [1, 17] 101% | viability [1, 18] 107% | viability [1, 19] 111% | viability [1, 20] 108% | viability [1, 21] 106% | viability [1, 22] 106% | viability [1, 23] 112% | viability [1, 24] 118% | viability [1, 25] 105% | viability [1, 26] 105% | viability [1, 27] 111% | viability [1, 28] 118% | viability [1, 30] 112% | viability [1, 31] 110% | viability [1, 32] 121% | viability [1, 33] 106% | viability [1, 34] 109%

CCC(=O)OCC(=O)[C@@]1(OC(=O)CC)[C@H](C)C[C@H]2[C@H]3[C@H]([C@@H](O)C[C@@]21C)[C@@]1(C)C=CC(=O)C=C1C[C@H]3Cl
inactive: remaining NAD [2] 10 nM
